Molecules are shown by their SMILES. Among all 360,000 compounds or so, about 2,100 (0.58%) were called active.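 The calls were made as follows: active = inhibition at 20 µM, scaled to each plate's controls, above about 33% (limit read from the data); inactive = the rest.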 Shown is part of a subset that was picked to be rich in actives.

By inhibition is commonly meant the relative decrease from the control value, in per cent.

This assay deals with 26S proteasome non-ATPase regulatory subunit 14 (Homo sapiens) (UniProt O00487). Briefly: Rpn11 (PSMD14) deubiquitinase inhibitors, primary screen, biochemical, fluorescence polarization, uHTS (AID 588493). Conditions: human 26S proteasome, Ub4-pepOG fluorescence polarization; at 20 µM; hits give high values; 20S core pre-blocked with epoxomicin.
26S proteasome non-ATPase regulatory subunit 14 (Homo sapiens), sequence (O00487 whole entry, looked up): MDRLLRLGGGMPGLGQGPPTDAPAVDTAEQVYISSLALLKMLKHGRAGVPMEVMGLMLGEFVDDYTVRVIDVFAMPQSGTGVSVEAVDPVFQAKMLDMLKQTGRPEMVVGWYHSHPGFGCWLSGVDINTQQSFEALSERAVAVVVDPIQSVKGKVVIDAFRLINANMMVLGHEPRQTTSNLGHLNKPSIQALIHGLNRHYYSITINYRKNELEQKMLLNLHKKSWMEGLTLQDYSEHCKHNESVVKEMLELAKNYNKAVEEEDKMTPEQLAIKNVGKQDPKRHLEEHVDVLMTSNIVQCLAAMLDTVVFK
For `CSc1nccc(NC(=O)c2ccc(C(C)(C)C)cc2)n1`, the inhibition is 0.3% (inactive). `Cc1cccc(N(C(=O)c2sc(C)nc2C)C(C(=O)NCC2CCCO2)c2ccccc2)c1` (stereo not drawn): the inhibition is -7.9% (inactive). On to `CS(=O)(=O)c1ccc2c(c1)SC1=NC(=O)/C(=C/c3ccco3)C(=N)N12`, for which the inhibition was 76.1% (active). Take `CCCCC(=O)Nc1nc(C)c(-c2csc(Nc3ccc(Cl)cc3)n2)s1`: the inhibition is 13.9% (inactive). In the case of `CCC(C)Sc1nc(C)nc2c1c(=O)n(C)c(=O)n2C` (stereo not drawn) it was 2% (inactive). For the compound `Cn1nnnc1SCC(=O)Nc1ccccc1C(=O)NC1CC1`, the inhibition is 5.5% (inactive).

For `CN(C(=O)c1c(Cl)cnn1C)C12CC3CC(CC(C3)C1)C2`, the inhibition was 0.7% (inactive). Turning to `CCN1CCCC1CNC(=O)c1cc2c(=O)n(C)c3ccccc3c2n1C` (stereo not drawn), the inhibition was 66.2% (active). Turning to `COc1ccc(-n2c(SCC(=O)Nc3sc4c(c3C#N)CCCC4)nnc2-c2ccc(O)cc2)cc1`, the inhibition is 59.6% (active).

On to `O=C(Nc1ccc(N2CCCC2=O)cc1)c1cncc(Br)c1`, for which the inhibition is -4.8% (inactive). As to `COc1cccc(CNC(=O)c2nnn(CC(=O)Nc3cc(C)ccc3C)c2N)c1`, the inhibition was -0.5% (inactive). With `COC(=O)c1c(CCl)noc1C(=O)NC(C)C`, the inhibition is -0.8% (inactive).

With `C=CCn1c(-c2ccccc2OCC)n[nH]c1=S`, the inhibition was -4.4% (inactive). In the case of `COCCCNC(=O)Cn1c(=O)n(Cc2ccccc2Cl)c(=O)c2cc(OC)c(OC)cc21`, the inhibition is -0.4% (inactive). In the case of `COc1cccc(NC(=O)C2(C)CCN2C(=O)CCC2CCCC2)c1` (stereo not drawn), the inhibition is -22.2% (inactive). For the compound `CN=c1scc(-c2cc(OC)ccc2OC)n1/N=C/c1c(C)[nH]c2ccccc12`, the inhibition was 56.4% (active). With `Nc1nnc(SCCN2C(=O)c3ccccc3S2(=O)=O)s1`, the inhibition was -2.1% (inactive). In the case of `CCc1ccc(-c2cc(C(=O)NCc3ccco3)c3ccccc3n2)s1` it was 40.1% (active); in that of `Cc1cc(C)c2c(=O)[nH]c(SCC(=O)Nc3ccc(Br)cc3)nc2n1`, 2.1% (inactive). Turning to `COc1ccc(CNC(=O)c2nnn(CC(=O)Nc3cc(C)cc(C)c3)c2N)cc1`, the inhibition was 58.1% (active). `COc1ccc(-c2nc3n(c2Br)CCC3)cc1`: the inhibition is 6.5% (inactive).

Turning to `CCCCCCCCCCOC(=O)Cn1c(COc2cccc(OC)c2)[n+](C)c2ccccc21`, the inhibition was 33% (active). With `CCN(CC)CCn1c2c(c(SCC(=O)Nc3ccc(C(C)C)cc3)nc1=O)CCC2`, the inhibition is 0.3% (inactive). With `O=C(O)c1ccc(NN=CC2=C(N3CCOCC3)/C(=C/c3ccccc3)CC2)cc1`, the inhibition was 51.4% (active).

In the case of `Cc1ccc(Nc2nc(Cl)c(C=O)s2)cc1`, the inhibition was 108% (active). In the case of `Cc1nnc(N(Cc2ccco2)C(=O)c2ccno2)s1` it was 15% (inactive). On to `CCOc1cc(/C=C2\SC(N3CCCC(C)C3)=NC2=O)ccc1O` (stereo not drawn), for which the inhibition was 62.1% (active). As to `Cc1ccccc1CSCC(=O)NC(=O)NC(C)(C)C`, the inhibition was 4.3% (inactive). With `CCCCc1nc(NCCN)c(C#N)c2c1CSC(C)(C)C2`, the inhibition is 0.8% (inactive). With `CCN1C(=O)[C@@H]2[C@@H](c3ccc(-c4ccccc4)cc3)N3CCCC[C@@]3(C(=O)OC)[C@@H]2C1=O`, the inhibition is 7% (inactive).

Consider `Cc1csc2nc(O)c(C(=O)NCCN3CCOCC3)c(=O)n12`, for which the inhibition is -3.8% (inactive). To `CCC(=O)Nc1ccc2nc(C)n(Cc3ccccc3Cl)c(=O)c2c1` belongs -7.7% (inactive); to `Cc1nnc(N/N=C/c2ccccn2)[nH]c1=O`, 6.9% (inactive); to `COC(=O)c1ccc(OCC(=O)NC(C)(C)C)cc1`, 62.8% (active). Regarding `COc1ccc(CCNC(=O)COc2cc(C)cc3oc(=O)c(C)c(C)c23)cc1OC`, the inhibition was 0% (inactive). On to `CC(O)c1nc2ccccc2n1Cc1ccc([N+](=O)[O-])cc1` (stereo not drawn), for which the inhibition was 1.9% (inactive). To `O=C(COCc1cc(-c2ccc3c(c2)OCO3)on1)N1CCN(c2cccc(Cl)c2)CC1` belongs 6.1% (inactive). On to `Cc1ccc(NC(=O)CN2CCc3ccccc3C2)cc1`, for which the inhibition was 90.1% (active).

With `CCOc1ccc(NC(=O)c2cccc3c2C(=O)N(CC2CCCO2)C3)cc1` (stereo not drawn), the inhibition is -0.9% (inactive). As to `O=C(CSc1nnc(-c2cccnc2)n1CCc1ccccc1)NCc1ccccc1`, the inhibition was -6.8% (inactive). As for `CC1C(=O)N(Cc2cn(Cc3ccco3)nn2)CCS(=O)(=O)N1Cc1ccc(-c2cccc(CO)c2)cc1` (stereo not drawn), the inhibition was 4.5% (inactive). Take `O=C(COC(=O)COc1cccc(F)c1)NCC1CCCCC1`: the inhibition is -7.3% (inactive).

In the case of `Cc1cccc(Nc2ccccc2C(=O)NCc2ccco2)c1C`, the inhibition is 0.1% (inactive). In the case of `COc1cc(CN(C)Cc2nc3cc(C(F)(F)F)ccc3c(=O)[nH]2)ccc1OC(F)F`, the inhibition is 5% (inactive). As for `CCOC(=O)n1c(SCC(=O)N(CC)CC)nc2ccccc21`, the inhibition is 4% (inactive). In the case of `COc1ccc(C2CC(c3ccccc3)=NN2C(=O)c2ccc(Cl)c([N+](=O)[O-])c2)cc1` (stereo not drawn) it was -5% (inactive).

Consider `CCOc1ccc(-c2nc(C)sc2CC(=O)O)cc1`, for which the inhibition was -1.6% (inactive). To `CCNC(=O)C1(C)CCCN(Cc2noc(-c3ccccc3OC)n2)C1` (stereo not drawn) belongs 2.1% (inactive). `Oc1ccc(/C=N/Nc2nc(-c3ccccc3F)nc3ccccc23)c(O)c1`: the inhibition was 43.1% (active).

For `COc1ccc(CNC(=O)C(C)n2nc(C)c3c(C)n(-c4ccccc4)nc3c2=O)c(OC)c1` (stereo not drawn), the inhibition was 0% (inactive). To `O=C(Nc1ccc(N2CCN(C(=O)C3CC3)CC2)cc1)c1cccs1` belongs 0.2% (inactive); to `C/C(=N/NS(=O)(=O)c1ccccc1)c1ccc(NC(=O)C(F)(F)F)cc1`, -2% (inactive).

Consider `CCc1ccc(NC(=O)CS(=O)CC(=O)NCCCc2ccccc2)cc1` (stereo not drawn), for which the inhibition is 43.6% (active).

`O=C(Nc1c[nH]c(=O)[nH]c1=O)OCc1ccccc1`: the inhibition is -11.5% (inactive).

For the compound `Cc1ccc(OCCCC(=O)Nc2ccc(N3CCOCC3)cc2)cc1`, the inhibition was 1.7% (inactive). Regarding `CN1CCN(c2ccc(NC(=O)c3cc(Cl)c4c(c3)OCCO4)cc2)CC1`, the inhibition was -0.3% (inactive). On to `CCCCNC(=O)C(C)N(CCN(C)C)C(=O)CCCN1C(=O)NC(c2ccc(Cl)cc2)C(C(=O)OCc2ccccc2)=C1C` (stereo not drawn), for which the inhibition is -1.7% (inactive). With `CN(C)c1ccc(-n2cccc2/C=N/n2cnnc2)cc1`, the inhibition is 1.5% (inactive). As to `NC(=O)c1cc(S(=O)(=O)NCCCc2ccco2)cs1`, the inhibition is -4.1% (inactive). In the case of `COc1cccc(C2CC(c3ccccc3)=NN2S(=O)(=O)c2ccccc2)c1OC` (stereo not drawn), the inhibition was 1.8% (inactive). Consider `Cc1cc(C)c2cc(CN(Cc3cccs3)Cc3nnnn3CC3CCCO3)c(=O)[nH]c2c1` (stereo not drawn), for which the inhibition was -19.3% (inactive).

`CC(C)(C)NC(=O)COc1ccc(CNc2ccc3[nH]c(=O)[nH]c3c2)cc1`: the inhibition was -10.4% (inactive). `COc1ccc(Cn2c(O)c(/C=C3/C=CC=N3)c(=O)[nH]c2=O)cc1`: the inhibition was 14.5% (inactive). In the case of `CN(C)C(=O)c1cccc(-c2cnc3sc(NCc4ccc5c(c4)OCO5)nn23)c1` it was -1.9% (inactive). `CCCOC(=O)c1ccc(N2C(=O)c3ccccc3C2=O)cc1`: the inhibition is 0.9% (inactive).

`CN1CCNC(=O)C1CC(=O)N1CC=C(c2ccc(F)cc2)CC1` (stereo not drawn): the inhibition is -2.3% (inactive). Take `COCCCNC(=O)c1ccc(CNS(=O)(=O)c2ccc(NC(C)=O)cc2)cc1`: the inhibition was -1.2% (inactive).

Regarding `Cc1ccc(Nc2nnc(SC(C)C(=O)NC3CC3)s2)cc1` (stereo not drawn), the inhibition was 4.1% (inactive).

For `CCOc1ccc(-n2c(O)c(/C=N/c3ccnn3Cc3ccncc3)c3ccccc3c2=O)cc1`, the inhibition is 76.5% (active).

On to `COC(=O)c1ccc(CNC(=O)c2ccc3oc(C(C)C)nc3c2)cc1`, for which the inhibition is -13.2% (inactive). On to `CCn1cc(C(=O)OCC(=O)Nc2cccc(C)c2)c(=O)c2ccc(C)nc21`, for which the inhibition is -1.5% (inactive).

As to `CCn1c(Cc2ccc(OC)cc2)nnc1SCC(=O)Nc1ccc(N2CCOCC2)cc1`, the inhibition was 5% (inactive). As to `COc1cccc(Nc2nnc(SCC(=O)N3CC(=O)Nc4ccccc43)s2)c1`, the inhibition is 0.5% (inactive). Regarding `O=C(N/N=C\c1cccc(Br)c1)c1ccccc1-n1cccc1`, the inhibition was 23.2% (inactive). For the compound `N#CCC(=O)Nc1ccc(C(=O)OCC(=O)Nc2sc3c(c2C#N)CCCC3)cc1`, the inhibition is 39.6% (inactive). In the case of `CCC(=O)N(CCc1ccccc1)Cc1cc2cc(C)ccc2[nH]c1=O`, the inhibition was -6.2% (inactive).

`CC(=O)Nc1ccc(NC(=O)CSCc2cnn(-c3ccccc3)c2-n2cccc2)cc1`: the inhibition was -1.2% (inactive). In the case of `Cc1ccc(NC(=O)c2c(NC(=O)CCC(=O)O)sc3c2CCCCC3)cc1`, the inhibition is 40.1% (active). Regarding `COc1ccc(CCNC(=O)CCNS(=O)(=O)c2cc(Br)cnc2N)cc1OC`, the inhibition is 0.1% (inactive). For the compound `Cc1cc(N)n2nc(-c3ccc(C(C)(C)C)cc3)cc2n1`, the inhibition is 8.7% (inactive).

For `CCCCCCSc1ccc([C@@H]2[C@H]3C(=O)N(CC)C(=O)[C@H]3[C@]3(C(=O)OC)CCCCN23)cc1`, the inhibition is 40.3% (active). As to `CC1CCC2(CC1)NC(=O)N(CC(=O)NCc1ccco1)C2=O` (stereo not drawn), the inhibition is 7.9% (inactive). For `NC(N)=N/N=C/c1ccc(OCc2ccc(Cl)cc2Cl)cc1`, the inhibition is 51.4% (active).

`CCS(=O)(=O)C1=NSC2=NC(=O)/C(=C\c3ccc(OS(=O)(=O)c4ccccc4)cc3)C(=N)N21`: the inhibition is 22.6% (inactive). Regarding `C/C(=N/Nc1nc(-c2ccccc2)c(CC(=O)O)s1)c1ccccc1`, the inhibition is 57.8% (active).

Regarding `CCCNC(=O)C1(C)CCN(C(=O)c2ccccc2OC(F)(F)F)C1` (stereo not drawn), the inhibition was -2.7% (inactive). Consider `Cn1c2ccc(F)cc2c2nnc(NN)nc21`, for which the inhibition is 5.1% (inactive).

On to `CCc1c(C)[nH]c(=S)c(C#N)c1C`, for which the inhibition is -1.9% (inactive).

Take `CCCCN(CC)C(=O)c1ccccc1Oc1ccccc1`: the inhibition was -5% (inactive). To `Cc1ccc(NC(=O)Cn2c(C)csc2=O)cc1` belongs -0.6% (inactive); to `CCC(C)Cn1c(O)cc2nn(-c3nc4ccccc4s3)c(=O)c-2c1C` (stereo not drawn), 95.3% (active). For `Cc1cccc(-n2c(SCC(N)=O)nc3c(c2=O)C2(CCCCC2)Cc2ccccc2-3)c1`, the inhibition is 14.6% (inactive). For the compound `CC(=O)n1cc([C@H]2C=C(C(=O)N3CCOCC3)O[C@@H](OCc3ccc(CO)cc3)C2)c2ccccc21`, the inhibition is 3.9% (inactive).

Source of the values: PubChem BioAssay AID588493 (Sanford-Burnham Center for Chemical Genomics, 2011).
